In PubChem BioAssay (NCATS):
Where “and” joins values, the source holds several entries; their conditions need not be identical. Equal entries are not always repeated. Records with an inconclusive call do not appear. Calls of active or inactive are those of the source. Calls follow the shape of the dose curve; as a rule, active = well fitted curve in the direction sought with a large enough effect; inconclusive = small, poorly fitted or top-dose-only effect, or another doubt; inactive = no such curve, though single readings can be large; an effect the other way counts as inactive or inconclusive.

Columns and labels:
[1] = molecular target: Calcium and integrin-binding protein 1 (Homo sapiens) (UniProt Q99828); experiment: Primary qHTS for Identification of Calcium Integrin Binding Protein 1 (CIB1) Competitor (AID 1508620);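 also: GST tagged CIB1 binding a fluorescein labelled alphaIIb integrin peptide tracer; top concentration of the series differs between compounds; % is scaled to controls: 0 for no effect and ±100 for the full control effect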
Calcium and integrin-binding protein 1 (Homo sapiens), sequence (Q99828 whole entry, looked up): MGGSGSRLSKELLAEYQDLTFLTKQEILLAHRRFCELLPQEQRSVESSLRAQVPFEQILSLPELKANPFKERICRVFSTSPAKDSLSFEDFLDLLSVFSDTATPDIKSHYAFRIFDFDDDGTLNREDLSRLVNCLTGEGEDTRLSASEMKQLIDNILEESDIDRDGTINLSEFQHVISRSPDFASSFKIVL
Method in brief: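 CIB1-GST (1 uM final) and compound incubated 15 min at room temperature before adding FITC-alphaIIb peptide tracer (100 nM final). Competition for binding read by fluorescence polarization (ex 480, em 540) after another 15 min at room temperature.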

[2] = Primary qHTS for inhibitors of nuclear receptor binding SET domain protein 2 (NSD2) in an isogenic RCH-ACV NSD2 p.E1099K mutant (9B) (AID 1645876); also: nearly all actives have a fitted effect of over 70% in size; also: potency is read from the fitted curve at half-maximal effect
[3] = Primary qHTS for inhibitors of nuclear receptor binding SET domain protein 2 (NSD2) in an RCH-ACV wild type WT cells (2C) (AID 1645877); also: nearly all actives have a fitted effect of over 70% in size; also: potency is read from the fitted curve at half-maximal effect
[4] = molecular target: Glutathione peroxidase 1 (Homo sapiens) (UniProt P07203); experiment: Primary qHTS Assay for Inhibitors of Recombinant Selenoprotein Glutathione Peroxidase 1 (GPX1) (AID 1845191); also: nearly all actives have a fitted effect of over 65% in size; as to activity, negative = inhibition: % is scaled to controls: 0 for no effect and ±100 for the full control effect
Glutathione peroxidase 1 (Homo sapiens), sequence (P07203 whole entry, looked up): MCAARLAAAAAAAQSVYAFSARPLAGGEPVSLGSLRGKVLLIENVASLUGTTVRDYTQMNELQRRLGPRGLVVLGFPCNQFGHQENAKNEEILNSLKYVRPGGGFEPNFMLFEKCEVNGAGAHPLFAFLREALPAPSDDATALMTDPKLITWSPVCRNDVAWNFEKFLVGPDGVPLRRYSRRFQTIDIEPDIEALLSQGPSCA
Method in brief: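 10 nM GPX1 + cpd, 30 min RT; start w/ 1 mM GSH, 0.5 mM cumene hydroperoxide, 0.5 mM NADPH, 100 nM GR, 0.01% BSA; buffer 50 mM Tris-HCl pH 7.5, 2 mM EDTA, 150 mM NaCl; Fl 340/450, 0 & 15 min.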

[5] = molecular target: Phospholipid hydroperoxide glutathione peroxidase GPX4 (Homo sapiens) (UniProt P36969); experiment: Primary qHTS Assay for Inhibitors of Recombinant Selenoprotein Glutathione Peroxidase 4 (GPX4) (AID 1845192); details: outcome: dose series up to 50 µM unless noted; also: nearly all actives have a fitted effect of over 65% in size; as to activity change, negative = inhibition: % is scaled to controls: 0 for no effect and ±100 for the full control effect
Phospholipid hydroperoxide glutathione peroxidase GPX4 (Homo sapiens), sequence (P36969 whole entry, looked up): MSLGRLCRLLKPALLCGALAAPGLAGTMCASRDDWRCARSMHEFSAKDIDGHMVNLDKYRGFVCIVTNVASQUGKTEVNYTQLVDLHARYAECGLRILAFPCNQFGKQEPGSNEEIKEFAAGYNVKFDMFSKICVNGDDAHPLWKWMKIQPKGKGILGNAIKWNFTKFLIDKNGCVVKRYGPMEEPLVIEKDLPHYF
Method in brief: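 NADPH consumption, followed by fluorescence at 340/450 nm between 0 and 15 min, reports GPX4 activity via coupled glutathione reductase (100 nM). Enzyme 200 nM was pre-exposed to compound 30 min; 0.5 mM cumene hydroperoxide and 1 mM GSH served as substrates.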

[6] = molecular target: Luciferin 4-monooxygenase (Photinus pyralis) (UniProt P08659); experiment: Primary firefly luciferase (FLuc) qHTS assay for identification of artifact compounds. (AID 1845220); also: nearly all actives have a fitted effect of over 60% in size;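 as to activity change, negative = inhibition: plate controls were DMSO vehicle for no effect and no enzyme for full effect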
Method in brief: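 Cell-free, 1536-well qHTS. Buffer pH 7.6 with 0.01% Tween-20 and 0.05% BSA; 10 uM D-luciferin, 10 uM ATP; 10 nM P. pyralis luciferase; luminescence after 5 min.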

[7] = Primary fluorescence-based thiol-reactive (MSTI) qHTS assay for identification of artifact compounds. (AID 1845221); also: nearly all actives have a fitted effect of over 65% in size; also: potency is read from the fitted curve at half-maximal effect;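 as to activity change, negative = thiol reactive: thiol-reactive compounds lower the probe fluorescence signal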
Method in brief: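 Thiol-reactive compounds detected by quenching of 4 uM MSTI fluorescence (525/598 nm) after 1 h room-temperature dark incubation in PBS pH 7.4, 2% DMSO. qHTS titration; percent inhibition Hill-fitted against Acetyl-MSTI/MSTI controls.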

[8] = test system: C33A; experiment: Primary qHTS to identify gynecologic anti-cancer compounds using libraries of approved drugs and bioactive compounds (AID 1345084); details: Gynecologic cancer cell panel viability, ATPlite luminescence, 48 h; series mostly up to 57.5 µM; also: nearly all actives have a fitted effect of over 55% in size; also: potency is read from the fitted curve at half-maximal effect; as to activity change, negative = cytotoxicity: % is scaled to controls: 0 for no effect and ±100 for the full control effect
Method in brief: (§1)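 Five-point cytotoxicity, 48 h drug exposure at 37 C, 5% CO2, on cells seeded 16 h beforehand. ATP content read by ATPlite luminescence.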

[9] = test system: CASKI; experiment: as above; details: Gynecologic cancer cell panel viability, ATPlite luminescence, 48 h; series mostly up to 57.5 µM
Method in brief: as §1

[10] = test system: Es-2; experiment: as above; details: Gynecologic cancer cell panel viability, ATPlite luminescence, 48 h; series mostly up to 57.5 µM
Method in brief: as §1

[11] = test system: HeLa; experiment: as above; details: Gynecologic cancer cell panel viability, ATPlite luminescence, 48 h; series mostly up to 57.5 µM
Method in brief: as §1

[12] = test system: Hek293T; experiment: as above; details: Gynecologic cancer cell panel viability, ATPlite luminescence, 48 h, control line for the selectivity index; series mostly up to 57.5 µM
Method in brief: as §1

[13] = test system: JEG-3; experiment: as above; details: Gynecologic cancer cell panel viability, ATPlite luminescence, 48 h; series mostly up to 57.5 µM
Method in brief: as §1

[14] = test system: OV90; experiment: as above; details: Gynecologic cancer cell panel viability, ATPlite luminescence, 48 h; series mostly up to 57.5 µM
Method in brief: as §1

[15] = test system: Tov-21-G; experiment: as above; details: Gynecologic cancer cell panel viability, ATPlite luminescence, 48 h; series mostly up to 57.5 µM
Method in brief: as §1

[16] = test system: Tov112D; experiment: as above; details: Gynecologic cancer cell panel viability, ATPlite luminescence, 48 h; series mostly up to 57.5 µM
Method in brief: as §1

[17] = test system: Zika virus NS2B-NS3 protease (linked construct); experiment: Primary screen NINDS Rhodamine qHTS for Zika virus inhibitors (AID 1347160); also: nearly all actives have a fitted effect of over 55% in size
Method in brief: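 Kinetic fluorescence (Ex 480 nm, Em 540 nm) over 15 min with 1.5 microM Rhodamine110 peptide and 25 nM linked protease.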

[18] = test system: Nanoluciferase (engineered Oplophorus gracilirostris luciferase); experiment: Primary Nanoluciferase (NLuc) qHTS assay for identification of artifact compounds. (AID 1845222); also: potency is read from the fitted curve at half-maximal effect;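 as to activity, negative = inhibition: 0% = DMSO and -100% = no enzyme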
Method in brief: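 Compounds are pinned into diluted (1:55) conditioned medium of NLuc-expressing S16 cells and held 15 min at room temperature protected from light. Nano-Glo substrate follows, and luminescence is read 5 min later.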

[19] = P-glycoprotein substrates identified in KB-8-5-11 adenocarcinoma cell line, qHTS therapeutic library screen (AID 1346987); also: nearly all actives have a fitted effect of over 65% in size; also: potency is read from the fitted curve at half-maximal effect
Method in brief: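 P-gp-mediated resistance screen: KB-8-5-11 cells treated 72 h with compounds in dose-response. CellTiter-Glo viability.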

Cc1nnsc1C(=O)Nc1ccc(-n2nc(C(F)(F)F)cc2C(F)(F)F)cc1
inactive: outcome [1] | Potency [4] | Potency [5] | Potency [6] | Potency [7] | Potency [8] | Potency [9] | Potency [10] | Potency [11] | Potency [12] | Potency [13] | Potency [14] | Potency [15] | Potency [16]
active: Potency [2] 20.5 µM | Potency [3] 11.5 µM

COc1cc2nc(-c3cc(F)ccc3O)nc(N[C@@H]3CNC[C@H]3C(C)(C)O)c2cc1OC
active: Potency [2] 4.59 µM and 1.48 µM | Potency [3] 4.09 µM and 1.66 µM
inactive: Potency [17] | outcome [1] | Potency [4] | Potency [5] | Potency [6] | Potency [7] | Potency [18] | Potency [8] | Potency [9] | Potency [10] | Potency [11] | Potency [12] | Potency [13] | Potency [14] | Potency [15] | Potency [16]

CC[C@H]1OC(=O)[C@H](C)[C@@H](O[C@H]2C[C@@](C)(OC)[C@@H](O)[C@H](C)O2)[C@H](C)[C@@H](O[C@@H]2O[C@H](C)C[C@H](N(C)C)[C@H]2O)[C@](C)(O)C[C@@H](C)/C(=N/OCOCCOC)[C@H](C)[C@@H](O)[C@]1(C)O
inactive: Potency [19] | Potency [17] | outcome [1] | Potency [2] | Potency [3] | Potency [5] | Potency [6] | Potency [7] | Potency [18] | Potency [8] | Potency [9] | Potency [10] | Potency [11] | Potency [12] | Potency [13] | Potency [14] | Potency [15] | Potency [16]

CC(CCC1(O)OC2CC3C4CC=C5CC(O[C@@H]6O[C@H](CO)[C@@H](O[C@@H]7O[C@H](CO)[C@@H](O)[C@H](O)[C@H]7O)[C@H](O)[C@H]6O[C@@H]6O[C@@H](C)[C@H](O)[C@@H](O)[C@H]6O)CCC5(C)C4CCC3(C)C2C1C)CO[C@@H]1O[C@H](CO)[C@@H](O)[C@H](O)[C@H]1O (stereo partly drawn)
inactive: outcome [1] | Potency [4] | Potency [5] | activity change, negative = inhibition [6] 1.02% [at 11.6 µM] | activity change, negative = thiol reactive [7] 204% [at 11.5 µM] | activity, negative = inhibition [18] 4.58% [at 11.6 µM] | activity change, negative = cytotoxicity [8] 1.45% [at 11.6 µM] | activity change, negative = cytotoxicity [9] 1.26% [at 11.6 µM] | activity change, negative = cytotoxicity [10] 5.5% [at 11.6 µM] | activity change, negative = cytotoxicity [11] -13.3% [at 11.6 µM] | activity change, negative = cytotoxicity [12] 1.54% [at 11.6 µM] | activity change, negative = cytotoxicity [13] -6.68% [at 11.6 µM] | activity change, negative = cytotoxicity [14] -1.03% [at 11.6 µM] | activity change, negative = cytotoxicity [15] -1.21% [at 11.6 µM] | activity change, negative = cytotoxicity [16] 7.99% [at 11.6 µM]

C=C1C(=O)O[C@@H]2C[C@@H](C)[C@]34C[C@]5(C(=O)O[C@H]6CC(C)=C([C@H](C)CCCO)[C@H](OC(=O)C(C)CC)[C@H]65)[C@@H](C(C)=C3C[C@@H]12)[C@H]4OC(C)=O (stereo partly drawn)
active: Potency [19] 5.44 µM | Potency [2] 2.16 µM | Potency [3] 1.53 µM
inactive: Potency [17] | outcome [1] | Potency [4] | Potency [5] | Potency [18] | Potency [8] | Potency [9] | Potency [10] | Potency [11] | Potency [13] | Potency [14] | Potency [16]

COc1cc(-c2cc(-c3cccc(O)c3)cnc2N)cc(OC)c1OC
active: Potency [2] 10.3 µM | Potency [3] 12.9 µM
inactive: Potency [17] | outcome [1] | Potency [4] | Potency [6] | Potency [7] | Potency [8] | Potency [9] | Potency [10] | Potency [11] | Potency [12] | Potency [13] | Potency [14]

COc1ccc2c3ccnc4ccc(=O)n(c2c1)c43
inactive: Potency [17] | outcome [1] | Potency [4] | Potency [5] | Potency [6] | Potency [7] | Potency [18] | Potency [8] | Potency [13] | Potency [14]
active: Potency [11] 14.1 µM

CCCCC(=O)N(Cc1ccc(-c2ccccc2-c2nn[nH]n2)cc1)C(C(=O)O)C(C)C (stereo not drawn)
inactive: Potency [17] | Potency [2] | Potency [3] | Potency [5] | Potency [6] | Potency [7] | Potency [8] | Potency [9] | Potency [10] | Potency [11] | Potency [12] | Potency [13] | Potency [14] | Potency [15] | Potency [16]

C[C@@H](CN1CCC(n2c(=O)[nH]c3cc(Cl)ccc32)CC1)NC(=O)c1ccc2ccccc2c1
active: Potency [19] 18.4 µM | Potency [2] 10.3 µM | Potency [3] 16.3 µM
inactive: Potency [17] | outcome [1] | Potency [4] | Potency [5] | Potency [7] | Potency [18] | Potency [8] | Potency [9] | Potency [10] | Potency [11] | Potency [12] | Potency [13] | Potency [15] | Potency [16]

C=C(C(=O)O)C1CC2=C(C)C(=O)CC2C(C)CC1O (stereo not drawn)
active: Potency [2] 11.5 µM | Potency [3] 5.78 µM | Potency [7] 26.7 µM
inactive: outcome [1] | Potency [4] | Potency [5] | Potency [6] | Potency [18] | Potency [8] | Potency [9] | Potency [11] | Potency [16]

Cc1nc(C)c2c(n1)N(Cc1ccc(-c3ccccc3-c3nn[nH]n3)cc1)C(=O)CC2
inactive: Potency [17] | outcome [1] | Potency [2] | Potency [3] | Potency [4] | Potency [5] | Potency [6] | Potency [7] | Potency [8] | Potency [9] | Potency [10] | Potency [11] | Potency [12] | Potency [13] | Potency [14] | Potency [15] | Potency [16]
active: Potency [18] 21.3 µM

CCOc1ccc(-c2nc(-c3cccc4c3CCC4NCCO)no2)cc1OCC (stereo not drawn)
active: Potency [2] 6.49 µM | Potency [3] 7.28 µM
inactive: Potency [17] | outcome [1] | Potency [4] | Potency [5] | Potency [6] | Potency [7] | Potency [18] | Potency [8] | Potency [9] | Potency [11] | Potency [12] | Potency [13] | Potency [15] | Potency [16]

CCN(CC)c1ccc(C(=C2C=CC(=[N+](CC)CC)C=C2)c2cc(S(=O)(=O)O)ccc2S(=O)(=O)[O-])cc1
active: Potency [8] 10 µM | Potency [10] 28.2 µM | Potency [12] 12.6 µM | Potency [14] 12.6 µM | Potency [15] 25.1 µM
inactive: outcome [1] | Potency [4] | Potency [5]
